Here are results for 40 molecules from PubChem BioAssay (NCATS).

The structures appear in SMILES notation. Values joined by “and” are separate entries in the source; they are usually repeats but may differ in a detail not shown here. Equal entries are not always repeated. Records with an inconclusive call do not appear. Some compounds were tested as several samples or in several runs, with calls that do not always agree. Active and inactive are the calls of the source. Calls come from the whole dose curve; as a rule, active = well fitted cell-killing curve with a large enough effect; inconclusive = small, poorly fitted or top-dose-only effect, or effect the other way; inactive = no such curve, though single readings can be large or run the other way.
Potency is the fitted concentration of half-maximal effect.

The test in a line: Viability qHTS for spleen associated tyrosine kinase inhibitor (SYKi) naive MV4-11 cells (AID 1963823). Note: nearly all actives have a fitted effect of over 40% in size. To be noted: MV4-11 AML viability, CellTiter-Glo luminescence, 72 h; series mostly up to 45 µM; viability (% of control): at the top concentration. In a few lines: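 Viability of MV4-11 AML cells lacking prior SYK inhibitor exposure is scored by CellTiter-Glo luminescence following 72 hr compound incubation at 37 C, 5% CO2, seeded at 500 cells per well.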
Consider `CN1CCN(c2ccc(C(=O)Nc3n[nH]c4ccc(Cc5cc(F)cc(F)c5)cc34)c(NC3CCOCC3)c2)CC1`, for which the Potency was 209 nM (active) and 164 nM (active).
With `O=C(O)c1ccc2c(c1)nc(Nc1cccc(Cl)c1)c1ccncc12`, the Potency was 1.84 µM (active) and 1.32 µM (active).
Take `CN1C2CCC1CC(OC(=O)C(CO)c1ccccc1)C2` (stereo not given): the “viability (% of control)” value was 91.3% (inactive).
Consider `CCCCS(=N)(=O)CCC(N)C(=O)O` (stereo not given), for which the Potency was 24.1 µM (active).
Regarding `Clc1ccc2c(c1)C(N1CCNCC1)=Nc1ccccc1O2`, the “viability (% of control)” value is 81.6% (inactive).
On to `Fc1ccc(CNc2ncnc3ccc(F)cc23)cc1`, for which the Potency was 2.06 µM (active).
On the same count and under the same terms, then `O=C1NC(=O)C(c2cnc3ccccn23)=C1c1cn2c3c(cccc13)CN(C(=O)N1CCOCC1)CC2`, with 0.231 µM (active); and `CO[C@@H]1C(N(C)C(=O)c2ccccc2)C[C@H]2O[C@]1(C)n1c3ccccc3c3c4c(c5c6ccccc6n2c5c31)C(=O)NC4=O` (stereo not given in full), with 0.148 µM (active).
Same read-out and setting: then `CC(C)(C)c1cc(C(C)(C)C)c(NC(=O)c2c[nH]c3ccccc3c2=O)cc1O`, with 11.8 µM (active); and `CC(C)c1cc(-c2n[nH]c(=O)n2-c2ccc3c(ccn3C)c2)c(O)cc1O`, with 9.2 nM (active) and 9.3 nM (active).
Same read-out and setting: then `Cc1ccc(C(=O)Nc2cccc(C(F)(F)F)c2)cc1-c1ccc2nc(NCCN3CCOCC3)ncc2c1`, with 184 nM (active) and 372 nM (active).
For `COc1ccc(-c2oc3c(CC=C(C)C)c(O)cc(O)c3c(=O)c2O)cc1`, the Potency was 8.33 µM (active).
Same read-out and setting: then `Cc1ccc(F)c(NC(=O)Nc2ccc(-c3cccc4[nH]nc(N)c34)cc2)c1`, with 0.0166 µM (active).
Regarding `COCCCOc1cc(C[C@@H](C[C@H](N)[C@@H](O)C[C@H](C(=O)NCC(C)(C)C(N)=O)C(C)C)C(C)C)ccc1OC`, the “viability (% of control)” value is 79.8% (inactive).
Consider `Clc1ccccc1C(c1ccccc1)(c1ccccc1)n1ccnc1`, for which the Potency is 5.25 µM (active).
Still for that read-out and setting: then `C=CC(=O)Nc1ccc2ncnc(Nc3ccc(OCc4cccc(F)c4)c(Cl)c3)c2c1`, with 5.8 µM (active) and 5.9 µM (active).
Consider `O=c1c(O)c(-c2ccc(O)c(O)c2)oc2cc(O)cc(O)c12`, for which the Potency was 23.7 µM (active) and inactive.
In the case of `CCCc1cc(C(N)=S)ccn1`, the “viability (% of control)” value was 84.1% (inactive).
As for `CC(=O)Nc1ccc([C@H](C)C(=O)Nc2ncc(C(C)C)s2)cc1`, the Potency is 1.66 µM (active).
On the same count and under the same terms, then `Nc1nc(Nc2ccc(S(N)(=O)=O)cc2)nn1C(=O)c1c(F)cccc1F`, with 1.16 µM (active) and 1.86 µM (active); and `CC(C)C[C@H](NC(=O)CNC(=O)c1cc(Cl)ccc1Cl)B1OC(=O)CC(CC(=O)O)(C(=O)O)O1` (stereo not given in full), with 0.148 µM (active); and `CNC(=O)c1ccc2c(C(=Nc3cccc(CN(C)C)c3)c3ccccc3)c(O)[nH]c2c1`, with 2.95 µM (active).
On the same count and under the same terms, then `C[C@H]1COC2=C1C(=O)C(=O)c1c2ccc2c1CCCC2(C)C`, with 5.9 µM (active).
Same read-out and setting: then `O=C(c1ccc(F)cc1)N1CCC[C@H](c2nc(-c3ccc(F)cc3)no2)C1`, with 20.9 µM (active); and `CC(=O)NC(C)c1ccc(Oc2ccc(OC(C)C)cc2)cc1` (stereo not given), with 10.8 µM (active).
`COc1c2occc2cc2ccc(=O)oc12`: the “viability (% of control)” value is 94.3% (inactive).
Take `COc1ccc(-n2nc(C(N)=O)c3c2C(=O)N(c2ccc(N4CCCCC4=O)cc2)CC3)cc1`: the “viability (% of control)” value was 55.8% (inactive).
Turning to `O=C(O)CCCCCC(=O)NN=C1CCCC1`, the “viability (% of control)” value is 92.2% (inactive).
As to `Cc1cc2c(F)c(Oc3ncnn4cc(OC[C@@H](C)O)c(C)c34)ccc2[nH]1`, the Potency was 5.9 µM (active).
`O=C(O)CCNC(=O)c1ccc(N=Nc2ccc(O)c(C(=O)O)c2)cc1`: the “viability (% of control)” value was 82.1% (inactive).
In the case of `CNC(=O)[C@H](Cc1ccccc1)NC(=O)[C@H](CC(C)C)[C@H](CSc1cccs1)C(=O)NO`, the Potency is 5.25 µM (active).
For `N#Cc1ccnc(Nc2cc(C3CCN(C4COC4)CC3)cc(N3CCC(F)(F)C3)n2)c1`, the Potency was 1.16 µM (active) and 118 nM (active).
As to `Cc1cc([C@@H](C)Nc2ccccc2C(=O)O)c2nc(N3CCOCC3)cc(=O)n2c1`, the Potency was 5.01 µM (active) and 5.25 µM (active).
Still for that read-out and setting: then `O=C1CCCC2=C1C(c1[nH]ncc1Cl)N=C(Nc1nc3ccccc3o1)N2` (stereo not given), with 8.33 µM (active); and `CCN1CCN(c2ccc(Nc3cc(N(C)C(=O)Nc4c(Cl)c(OC)cc(OC)c4Cl)ncn3)cc2)CC1`, with 2.63 µM (active); and `Cc1nc(Nc2n[nH]c3c2CN(C(=O)N[C@H](CN(C)C)c2ccccc2)C3(C)C)c2sccc2n1`, with 0.0132 µM (active).
Take `CC(=O)CC(c1ccccc1)c1c(O)c2ccccc2oc1=O` (stereo not given): the “viability (% of control)” value is 89% (inactive).
As to `CCc1ccc(C(=O)Nc2cc(CN3CCN(C)CC3)cc(C(F)(F)F)c2)cc1C#Cc1cnc2ccnn2c1`, the Potency was 2.59 µM (active) and 2.06 µM (active).
Regarding `CON(C)C(=O)N1N=C(c2cc(F)ccc2F)S[C@@]1(CCCN)c1ccccc1`, the Potency is 0.0092 µM (active).
Same read-out and setting: then `N#CC1(c2ccc(NC(=O)c3cccnc3NCc3ccncc3)cc2)CCCC1`, with 2.31 µM (active).
